Drawing on PubChem BioAssay (Tox21), this text covers Potency for 38 molecules.

Several values for one entry are separate records, joined by “and”; a condition that tells them apart may be missing. Equal values may be shown once. Records with an inconclusive call do not appear. A call without a number means that no potency is given here. Some compounds were tested as several samples or in several runs, with calls that do not always agree. Activity calls are given as the source filed them. Calls follow the shape of the full dose curve.

Sequence of Beta-2 adrenergic receptor (Homo sapiens) (P07550 whole entry, looked up): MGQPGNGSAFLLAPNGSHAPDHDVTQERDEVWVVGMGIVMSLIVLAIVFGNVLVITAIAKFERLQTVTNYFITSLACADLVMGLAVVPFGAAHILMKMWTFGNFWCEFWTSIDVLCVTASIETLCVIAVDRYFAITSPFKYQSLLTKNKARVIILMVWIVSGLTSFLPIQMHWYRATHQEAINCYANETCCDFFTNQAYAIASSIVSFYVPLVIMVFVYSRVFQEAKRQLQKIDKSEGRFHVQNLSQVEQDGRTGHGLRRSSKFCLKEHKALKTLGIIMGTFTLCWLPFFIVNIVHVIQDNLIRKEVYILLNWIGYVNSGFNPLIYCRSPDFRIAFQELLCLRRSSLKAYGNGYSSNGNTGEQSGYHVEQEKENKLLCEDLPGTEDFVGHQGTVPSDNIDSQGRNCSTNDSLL

One assay deals with Beta-2 adrenergic receptor (Homo sapiens) (UniProt P07550). Kind of assay: Adrenergic beta2 receptor (ADRB2) small molecule antagonists, cell-based qHTS assay (AID 1963592). Also: nearly all actives have a fitted effect of over 50% in size. Also: potency is read from the fitted curve at half-maximal effect. To be noted: CHO-ADRB2 cells, isoproterenol-stimulated cAMP HTRF ratio, 0.5 h; series mostly up to 92.4 µM. An outline of the steps:
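Cells (CHO, stable ADRB2 overexpression) incubated 18-20hr at 37C; compounds added from DMSO; agonist mix (1nM isoproterenol, 100uM IBMX, 25uM Ro-20-1724) added; 0.5hr RT; d2-cAMP and anti-cAMP-cryptate added; 1hr RT; 665/615 nm read.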
(In general: qHTS replaces the single test concentration by a dilution series.)
Take `N#Cc1ccccc1`: the Potency result is “inactive”. On the same count and under the same terms, as for `C=C(CC(=O)O)C(=O)O`, the entry is “inactive”; as for `O=C(OCC1CCC2OC2C1)C1CCC2OC2C1` (stereo unspecified), “inactive”. The same measure, in the same setting: for `CC(=O)NS(=O)(=O)c1ccc(N)cc1` the value was “inactive”; for `Cc1cc(CC(=O)O)n(C)c1C(=O)c1ccc(Cl)cc1`, “inactive”. Consider `CCCCNS(=O)(=O)c1ccccc1`, for which the Potency entry was “inactive”. On the same count and under the same terms, for `Cc1cc(C)c(O)c(C)c1` the value was “inactive”; for `Nc1ccc(S(=O)(=O)Nc2cnc3ccccc3n2)cc1`, “inactive”. `COC(=O)[C@H]1[C@H]2C[C@@H]3c4[nH]c5cc(OC)ccc5c4CCN3C[C@H]2C[C@@H](OC(=O)c2cc(OC)c(OC)c(OC)c2)[C@@H]1OC`: the Potency was 54.4 µM (active) and 19.9 µM (active) and inactive.

Take `CN(C)c1ccc(C(=C2C=CC(=[N+](C)C)C=C2)c2ccccc2)cc1`: the Potency result is “inactive”.

As to `c1ccc2cc(Nc3ccc(Nc4ccc5ccccc5c4)cc3)ccc2c1`, the Potency result was “inactive”. The same measure, in the same setting: as for `COc1ccc([C@@H]2CC(=O)c3c(O)cc(O[C@@H]4O[C@H](CO[C@@H]5O[C@@H](C)[C@H](O)[C@@H](O)[C@H]5O)[C@@H](O)[C@H](O)[C@H]4O)cc3O2)cc1OC`, the entry is “inactive”; as for `CC(=O)N[C@@H](CS)C(=O)O`, “inactive”; as for `OCC1CCCO1` (stereo unspecified), “inactive”.

`CC(=O)OCc1ccc2c(c1)OCO2`: the Potency entry is “inactive”. Regarding `Cc1cc(C)c(C)cc1C`, the Potency entry was “inactive”. On to `Oc1c(Cl)cc(Cl)c(Cl)c1Cl`, for which the Potency entry is “inactive”. Same read-out and setting: for `OCCOCCOCCOCCO` the value was “inactive”; for `Oc1ccc(Cc2ccccc2O)cc1`, “inactive”. Same read-out and setting: for `ClC1=C(Cl)C(Cl)(Cl)C(Cl)=C1Cl` the value was “inactive”; for `CCOC(=O)CC(=O)OCC`, “inactive”. Still for that read-out and setting: as for `CCCCOCCOCCOC(C)=O`, the entry is “inactive”; as for `CCn1c2ccccc2c2cc(N)ccc21`, 67.9 µM (active) and inactive; as for `C=CCCCCCCCCCC`, “inactive”.

In the case of `CCCCCNCCCCC`, the Potency entry is “inactive”. With `O=C(CC(C(=O)OC1CCCCC1)S(=O)(=O)O)OC1CCCCC1` (stereo unspecified), the Potency entry is “inactive”. The same measure, in the same setting: as for `CCCN(CCC)C(=O)SCC`, the entry is “inactive”.

Another assay shares this target. Briefly: Adrenergic beta2 receptor (ADRB2) small molecule agonists, cell-based qHTS assay (AID 1963593).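 Also: CHO cells stably overexpressing human ADRB2.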 To be noted: CHO-ADRB2 cells, cAMP HTRF, 30 min; series mostly up to 92.4 µM. An outline of the steps:
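CHO cells stably over-expressing ADRB2 were plated overnight at 37C, then dosed with compounds plus a stimulation mix containing 100uM IBMX and 25uM Ro-20-1724 for 0.5hr at room temperature. cAMP was measured by HTRF competition, 1hr.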
As to `C=C(CC(=O)O)C(=O)O`, the Potency entry was “inactive”.

`CCCCNS(=O)(=O)c1ccccc1`: the Potency entry is “inactive”. The same measure, in the same setting: for `C[C@]12C=CC(=O)C=C1CC[C@H]1[C@@H]3C[C@@H](O)[C@](O)(C(=O)CO)[C@@]3(C)C[C@H](O)[C@@]12F` the value was “inactive”; for `Cc1cc(C)c(O)c(C)c1`, “inactive”; for `Nc1ccc(S(=O)(=O)Nc2cnc3ccccc3n2)cc1`, “inactive”. The same measure, in the same setting: for `c1ccc2cc(Nc3ccc(Nc4ccc5ccccc5c4)cc3)ccc2c1` the value was “inactive”; for `COc1ccc([C@@H]2CC(=O)c3c(O)cc(O[C@@H]4O[C@H](CO[C@@H]5O[C@@H](C)[C@H](O)[C@@H](O)[C@H]5O)[C@@H](O)[C@H](O)[C@H]4O)cc3O2)cc1OC`, “inactive”; for `CC(=O)N[C@@H](CS)C(=O)O`, “inactive”. The same measure, in the same setting: for `CC(=O)OCc1ccc2c(c1)OCO2` the value was “inactive”. Take `Cc1cc(C)c(C)cc1C`: the Potency result was “inactive”. On the same count and under the same terms, for `CC1(C)C(=O)N(Cl)C(=O)N1Cl` the value was “inactive”; for `Cc1ccc(C)c(O)c1`, “inactive”. On the same count and under the same terms, as for `NC(N)=S`, the entry is “inactive”; as for `CCCCCCCCCCO`, “inactive”; as for `OCCOCCOCCOCCO`, “inactive”.

As for `CCCCCCCCCCCCCC(=O)O`, the Potency entry is “inactive”. Still for that read-out and setting: for `O=S(=O)(O)c1ccc2cc(O)ccc2c1` the value was “inactive”; for `Oc1ccc(Cc2ccccc2O)cc1`, “inactive”; for `ClC1=C(Cl)C(Cl)(Cl)C(Cl)=C1Cl`, “inactive”.

`CC1(C)[C@@H]2CC[C@@]1(C)C(=O)C2`: the Potency entry was “inactive”.

Regarding `CCOC(=O)CC(=O)OCC`, the Potency entry is “inactive”. Same read-out and setting: for `CCCCOCCOCCOC(C)=O` the value was “inactive”; for `CCn1c2ccccc2c2cc(N)ccc21`, “inactive”.

Take `CC(=O)CC(=O)N(C)C`: the Potency result is “inactive”. For `CC1=C(/C=C/C(C)=C/C=C/C(C)=C/C(=O)O)C(C)(C)CCC1`, the Potency entry is “inactive”.

On to `CCCCCNCCCCC`, for which the Potency result is “inactive”.

Take `O=C(CC(C(=O)OC1CCCCC1)S(=O)(=O)O)OC1CCCCC1` (stereo unspecified): the Potency result was “inactive”. In the case of `CN(C)CCOC(=O)COc1ccc(Cl)cc1`, the Potency entry was “inactive”. Still for that read-out and setting: for `CCCN(CCC)C(=O)SCC` the value was “inactive”.
